Hits are enriched below; roughly 2.7% of the tested compounds scored in any of these assays.
KKLEB tox = CF airway cell cytotoxicity counter-screen | KKLEB CF airway cells viability, ATPlite luminescence, overnight; hits give low values; cells stimulated with P. aeruginosa culture filtrate | activity change (cytotoxicity), % at 5 µM | 0.36% of 360,000 active;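 active = corrected activity change at or below -50% at 5 µM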
TRPM1 prom inh = inhibitors of MITF-driven TRPM1 promoter in melanoma cells; 0.83% of 330,000 active; inhibition, % at 12.5 µM; AID 488899; SK-MEL-5 TRPM1 promoter luciferase, 24 h;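 active = mean inhibition across replicates of 60% or more, whatever share of single replicates reaches that level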
Shn3 3UTR inh = Schnurri-3 reporter inhibition in Clone20 osteoblasts. Clone20 osteoblast Shn3 3'UTR firefly luciferase, 24 h. inhibition, % at 12.5 µM. 0.52% of 360,000 active;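 active = mean inhibition of at least 75% with every replicate also reaching 75%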;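 also: 0% = median of neutral control wells and 100% = pilot-screen positive control compound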
Peg3 prom inh = inhibitors of Peg3 promoter; inhibition, % at 20 µM; HeLa PEG-Prom luciferase reporter, luminescence, overnight; 1.7% of 360,000 active;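 active = inhibition of at least 50% at 20 µM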
HIF-2a block = blocks HIF-2a reporter activity | 0.72% of 360,000 active | 786-0 RCC cells HIF-2a reporter, luciferase luminescence, overnight | inhibition, % at 18.8 µM;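 active = inhibition of the luminescence signal of 40% or more relative to plate controls, in a single-dose primary screen at 18.75 µM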
CF NFkB inh = inhibitors of cystic fibrosis induced NF-kB | KKLEB NF-kB-GFP reporter, PAF-induced, GFP fluorescence overnight | inhibition, % at 5 µM | 0.86% of 360,000 active;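 active = at least 50% inhibition at 5 µM, scaled per plate between neutral and stimulator controls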;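 also: PAF is a Pseudomonas aeruginosa culture filtrate used as stimulus; plate controls were PAF-stimulated DMSO wells for no effect and unstimulated DMSO wells for full effect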
* hit, by the source's call; ? = inconclusive; · = not tested or not shown.

SMILES	KKLEB tox	TRPM1 prom inh	Shn3 3UTR inh	Peg3 prom inh	HIF-2a block	CF NFkB inh
CCCCC[C@@H](/C=C/C1C(=O)C=C[C@H]1C/C=C\CCCC(=O)OC)OC(C)=O (stereo partly specified)	-11	68*	37	81*	10	30
NC(=O)N/N=C/c1ccc(N2CCOCC2)s1	9	12	2	52*	0	-18
COc1ccccc1-c1cc(-c2ccccc2)nc(SC(C(N)=O)c2ccccc2)c1C#N (stereo unspecified)	-72*	38	38	47	5	60*
CCC(C)(C)C(=O)O[C@H]1C[C@@H](C)C=C2C=C[C@H](C)[C@H](CC[C@@H]3C[C@@H](O)CC(=O)O3)[C@H]21	19	-19	71	43	13	19
O=C1c2ccccc2C(=O)C1c1nccc2ccccc12	-65*	55	0	88*	3	-144
O=C(Nc1ccccc1N1CCN(C(=O)c2ccc(Cl)cc2)CC1)c1ccc([N+](=O)[O-])o1	-15	87*	-45	27	9	4
CSCCC(NS(=O)(=O)Cc1ccccc1)C(=O)NNc1ccccc1 (stereo unspecified)	-4	·	-4	12	9	11
O=C1OCCC1Sc1nnc(-c2ccco2)o1 (stereo unspecified)	7	0	·	4	27	-2
CCOc1cc(/C=C2/C(=O)ON=C2C)ccc1OCc1ccc(F)cc1	8	?	57	65*	-1	-13
Cc1noc(C)c1-c1ccc(C(=O)Nc2ccccc2)c2occc12	-8	·	-172	-360	-381	-62
COc1ccc(CC(N)c2csc(NC(=O)c3ccc(OC)cc3)n2)cc1 (stereo unspecified)	-7	·	4	16	-6	0
Clc1ccc2c(N/N=C/c3ccc(Br)cc3)ccnc2c1	-16	31	-8	105*	33	-17
COc1ccc(S(=O)(=O)N(C)C[C@H]2Oc3ccc(NC(=O)Nc4ccc(C(F)(F)F)cc4)cc3C(=O)N([C@H](C)CO)C[C@@H]2C)cc1	-15	54	57	41	-27	23
Cc1ccc(S(=O)(=O)n2ccc3cccnc32)cc1	-7	11	-9	16	9	11
Cc1cccc(NC(=O)COc2cccc3c2CCNC3=O)c1	8	·	1	3	7	-21
COc1ccc(CC(N)c2csc(NC(=O)c3cc(C(C)(C)C)nn3Cc3ccccc3)n2)cc1 (stereo unspecified)	-52*	·	94*	100*	22	58*
CC(C)N(C(=O)[C@H]1C[C@H](CC(=O)NCCCN(C)C)C(=O)N2CCc3c([nH]c4cc(-c5ccco5)ccc34)[C@]12C)C(C)C	-15	73*	-26	91*	-30	40
Cc1ccc(Cn2c(=N)n(CC(O)COc3ccccc3)c3ccccc32)cc1 (stereo unspecified)	-4	-11	85	29	-31	18
N/C(Cc1ccccc1)=N\OC(=O)c1cccc2ccccc12	-1	8	-9	78*	-42	1
COC1=CC(=O)c2ccccc2C1=O	-29	102*	36	24	29	91*
O=C(Nc1ccccc1F)c1ccc2sc([C@@H]3O[C@H](CO)[C@H](O)[C@H](O)[C@H]3O)nc2c1	-10	·	-17	-135	-156	-17
CC1CC(=O)c2c(cc3c(-c4c(O)cc(O)c5c(O)c6c(cc45)OC(C)CC6=O)c(O)cc(O)c3c2O)O1 (stereo unspecified)	-49	79*	76	105*	91*	53*
CCOC(=O)c1c(C)oc2c1C(=O)c1ccccc1C2=O	-24	97*	20	33	-88	76*
CC(=NNC(=S)N1CC2CCC(CC2)C1)c1cccc(C)n1	8	44	81*	-12	-104	-10
N#Cc1cccc(C(=O)C(=O)N2CCN(C(=O)OCc3ccccc3)CC2)c1	·	·	·	·	4	·
SMILES	KKLEB tox	TRPM1 prom inh	Shn3 3UTR inh	Peg3 prom inh	HIF-2a block	CF NFkB inh
COc1ccc2ccccc2c1/C=N/NC(=S)Nc1cc(S(=O)(=O)N2CCOCC2)ccc1N1CCOCC1	1	9	15	17	25	6
CCN(c1ccccc1)S(=O)(=O)c1ccc(Cl)c(NC(=O)CN(C)Cc2cccc(F)c2)c1	-3	13	91*	21	17	11
COc1ccc(/C=C2\SC(=S)N(CCC(=O)NC3=NCCS3)C2=O)cc1OC	-1	7	24	-4	54*	-2
O=C(O)c1ccccc1Nc1ccccc1	4	-5	1	-15	2	-10
CCCCN1C(=O)C(CC(=O)NCC2CCCCC2)CC(C(=O)N2CCCCCC2)=C1C (stereo unspecified)	·	·	·	·	-1	·
Cn1nnnc1SCc1nc2scc(-c3ccccc3)c2c(=O)[nH]1	-5	-1	10	2	-42	-6
C#CCn1c2ccccc2c(=O)n1CCOc1ccccc1OC	·	·	·	·	11	·
N#Cc1c(-c2ccccc2)c(C#N)c2nc3ccccc3n2c1N	6	8	47	33	6	4
N#Cc1ccc(NC(=O)Nc2ccc(Oc3ccc(NC(=O)Nc4ccc(C#N)cc4)cc3)cc2)cc1	15	?	91*	57*	-36	-11
O=C(c1nn2c(C(F)(F)F)cc(-c3ccco3)nc2c1Br)N1CCCc2ccccc21	-21	3	25	60*	32	18
Cc1ccc(S(=O)(=O)n2cccc2/C=C/[N+](=O)[O-])cc1	19	·	94*	8	30	-14
CC(C)(C)NC(=O)C(c1ccnc2ccccc12)n1c(=O)c(-c2cc3ccccc3[nH]2)nc2ccccc21 (stereo unspecified)	·	·	·	·	-35	·
Nc1nc(=S)c2ncn([C@@H]3O[C@H](CO)[C@@H](O)[C@H]3O)c2[nH]1	15	72*	19	62*	6	-10
Nc1nc2ccc(OC(F)(F)F)cc2s1	-56*	-36	-52	-169	-184	12
CCN1C(N(C)CCc2c[nH]c3ccccc23)=N[C@@H](c2cccc(C(F)(F)F)c2)C(C(=O)OC)=C1C	-24	-6	2	111*	7	23
Cc1cccc(-c2cnc(C(O)Cc3ccccc3)[nH]2)c1 (stereo unspecified)	1	·	4	-61	-133	-4
CC(OC(=O)c1ccc(Cl)c([N+](=O)[O-])c1)C(=O)N1CCN(Cc2ccccc2)CC1 (stereo unspecified)	2	15	15	78*	25	14
Cc1ccc(C)c(Cn2nnc3c(=O)[nH]c(C(=O)NCc4ccco4)nc32)c1	-13	4	-28	-1	9	23

Screens deposited in PubChem by several laboratories.
